Source: PubChem
In the library only some 2.4% were active in any assay of this set; here they are far more common.
D2 ag-1 – human D2 receptor agonism in beta-arrestin assay; P14416; AID 624465; 360,000 compounds, 0.084% hits; activation, % (no concentration beside the values); DiscoveRx PathHunter D2 beta-arrestin, luminescence, 90 min; 100% = 57 uM dopamine signal; in the data active = activation above about 40%
Target sequence (P14416 whole entry, looked up): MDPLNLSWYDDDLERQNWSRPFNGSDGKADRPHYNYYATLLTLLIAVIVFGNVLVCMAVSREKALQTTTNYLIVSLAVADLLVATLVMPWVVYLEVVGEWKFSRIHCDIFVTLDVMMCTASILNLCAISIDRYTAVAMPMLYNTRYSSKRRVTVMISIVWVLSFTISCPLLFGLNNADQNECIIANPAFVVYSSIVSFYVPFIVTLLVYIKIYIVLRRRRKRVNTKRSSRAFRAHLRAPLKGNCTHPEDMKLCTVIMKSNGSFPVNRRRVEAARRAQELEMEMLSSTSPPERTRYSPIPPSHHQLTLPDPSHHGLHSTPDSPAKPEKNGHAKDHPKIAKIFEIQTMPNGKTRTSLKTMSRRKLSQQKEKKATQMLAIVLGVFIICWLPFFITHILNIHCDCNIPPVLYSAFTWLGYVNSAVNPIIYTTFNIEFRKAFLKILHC
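DiscoveRx PathHunter D2 beta-arrestin cells (2,100/well) attached overnight, then compound-stimulated 90 min at 37 C in HBSS/10 mM HEPES/0.1% Tween-20 buffer; beta-galactosidase complementation read by luminescence after 1 h at ambient temperature. Dopamine 57 uM final (EC100) as control.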
D2 antagonist – antagonists of human D2 dopamine receptor; HEK293 TREx D2 cells, calcium flux, dopamine EC80; inhibition, % at 10 µM; 340,000 compounds, 2% hits; P14416; AID 485344; in the data active = inhibition above about 30%; inactive = below that, where a call was filed; also: 0% is about no effect
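In this primary screen, negative modulation is detected by tracking calcium flux after an EC80 dopamine challenge in inducible HEK293 T-REx D2 cells preexposed to test compound for 180 s.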
D2 PAM-1 – D2 dopamine receptor (human) potentiation; P14416; HEK293 T-REx D2, calcium flux, EC20 dopamine potentiation; potentiation, % at 10 µM; 340,000 compounds, 0.34% hits; AID 485347;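 active = potentiation over 3 SD above the plate norm, cut at about 30% in these data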; also: 0% is about no effect
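Using a no-wash calcium dye in inducible, force-coupled HEK293 Trex cells expressing D2, we tracked fluorescence each second for 180 s after compound, then for 180 s after EC20 dopamine to detect augmented signalling.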
D2 PAM-2 – positive allosteric modulators of human D2 dopamine receptor. P14416. DiscoveRx D2 beta-arrestin cells, luminescence, 90 min; 100% = 57 uM dopamine signal. potentiation, % (concentration not given with the values). 360,000 compounds, 0.23% hits. AID 624464; in the data active = potentiation above about 50%
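PathHunter D2 cells, attached overnight at 37 deg C, received compound in DMSO plus dopamine at EC20 (50 nM final) for 90 min at 37 deg C. Beta-arrestin recruitment was read as luminescence after 1 h with detection reagent at ambient temperature.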
D2 ag-2 – D2 dopamine receptor (human) agonism | AID 485358 | P14416 | HEK293 T-REx D2 cells, calcium flux agonist mode | activation, % at 2 µM | 340,000 compounds, 0.53% hits;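 active = activation over 3 SD above normal in the single-dose calcium agonist read, cut at about 30% in these data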; also: 0% is about no effect
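HEK293 Trex D2 cells, tetracycline-induced, o/n 30 C 5% CO2; no-wash Ca dye, RT 30–90 min; 10-cycle baseline, 23 nl cpd added, kinetic Ca read 180 s; agonist hits = positive Ca response.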
Starred values were filed as active, the others as inactive; ? = inconclusive; . = not tested or not shown.

SMILES	D2 ag-1	D2 antagonist	D2 PAM-1	D2 PAM-2	D2 ag-2
COc1ccc(CCNC(=O)c2ccc(CNS(=O)(=O)c3ccc(C(C)(C)C)cc3)cc2)cc1OC	4	14	-22	17	8
O=C(Nc1ccccc1)C1=C[C@H](c2ccccc2)C[C@H](OCCCCO)O1	-3	.	.	-19	.
Cc1ccc(NC(=O)c2ccc([N+](=O)[O-])o2)c(C)c1	?	33*	-5	5	0
C[C@@H](CN1C2=NC[C@H](C)N2C[C@H]1Cc1ccc(O)cc1)NC(=O)CCC1CCCCC1	-4	52*	-18	-33	0
COC(=O)Nc1nc2c(C)cccc2s1	-2	38*	-6	-14	0
CC(=O)NNC(=S)NCCc1ccccc1	-7	49*	-2	0	1
CNC(=S)NC1CC2CCCC(C1)N2Cc1ccc(C)cc1 (configuration not stated)	-4	81*	-25	-20	0
Cc1ccc(OCCCNCCO)c(Br)c1	0	39*	-14	-29	1
Cc1c(NC(=O)COc2cccc(F)c2)c(=O)n(-c2ccccc2)n1C	1	10	-4	16	1
O=C(CN1CCC(O)(c2ccccc2F)CC1)NCCc1c[nH]c2ccccc12	0	86*	-26	-23	0
Cc1ccc(C(=O)NNc2ncnc3c2cnn3C)cc1	-2	31*	12	-10	0
Cc1cccc(C(=O)NCCCNC(=O)c2cccc(C)c2)c1	-3	7	-6	-13	0
CC1CC(=O)C(C2c3ccccc3CCN2C(=O)CCl)C(=O)C1 (configuration not stated)	-7	-8	1	-4	1
Cc1cc(C)n(C(=O)C(C)N2C(=O)c3ccccc3C2=O)n1 (configuration not stated)	-2	-7	31*	-2	-1
COc1cc(/C=C(/C(=O)O)c2ccc(-c3ccccc3)cc2)cc(OC)c1OC	8	-17	30*	5	-1
CCc1ccccc1NC(=O)NC1CC2CCC(C1)N2Cc1cccs1 (configuration not stated)	-3	55*	-18	-26	-1
O=C(/C=C/c1cccc([N+](=O)[O-])c1)OC1CCCCC1=O (configuration not stated)	-5	31*	1	-4	2
O=C(Nc1ccccc1)c1ccc(CN2CCc3ccccc3C2)cc1	1	54*	.	-12	-1
CNC(=O)c1ncnnc1N(C)C(=O)NCc1ccccc1	-1	-9	-1	-5	0
O=C(C[n+]1ccccc1)N/N=C/c1cc(Br)ccc1F	-5	-7	-19	-33	0
Cc1cc(OCC(=O)Nc2sc3c(c2C#N)CC(C)(C)NC3(C)C)c(C(C)C)cc1Cl	3	34*	7	-2	0
CC1CCN(Cc2cnc(Cl)s2)CC1	-3	-13	0	-1	2
O=C(C[n+]1cccc(CNC(=O)c2ccc(OC(F)F)cc2)c1)Nc1cc(C(F)(F)F)ccc1Cl	-2	63*	-19	-39	-1
O=C(CCC(=O)Nc1ccccc1)N/N=C/C=C/c1ccccc1	1	30*	-10	-2	0
COc1cc(NC(=O)c2noc(C)c2[N+](=O)[O-])c(OC)cc1Cl	45*	-17	-4	3	-1
SMILES	D2 ag-1	D2 antagonist	D2 PAM-1	D2 PAM-2	D2 ag-2
C=CCOc1ccccc1CN1CCC(C(=O)Nc2cccc(-c3ccn[nH]3)c2)CC1	0	92*	-4	-33	1
COc1cc(-c2nnc(NC(=O)CS(=O)(=O)c3ccc(C)cc3)o2)cc(OC)c1OC	2	-8	-15	-4	0
CCc1ccc(-c2nc(SCC(=O)NCC3CCCO3)c(-c3ccc(C)cc3)[nH]2)cc1 (configuration not stated)	.	.	-22	.	-1
CC(C)CCN1CN(S(=O)(=O)c2cccs2)c2nc3ccccc3nc21	-2	1	-8	-18	0
COc1ccc(CCNC(=O)C(=O)NCc2ccccc2)cc1OC	0	3	4	24	0
O=C1C(=O)c2c(ccc3ccccc23)-c2ccccc21	?	.	.	59*	.
CC(=O)c1cccc(NC(=O)c2ccc3ccccc3c2)c1	0	31*	-3	2	0
Cc1cc(=O)nc2c3ccccc3n(C(C)C(=O)Nc3c(F)c(F)c(F)c(F)c3F)n12 (configuration not stated)	4	45*	4	1	0
CCOC(=O)N1CCN(C(=O)c2c(-c3c(Cl)cccc3Cl)noc2C)CC1	-1	-14	.	-1	-3
Cc1cc(=O)[nH]c(SCC(=O)Nc2ccc(F)cc2)c1C#N	-1	-4	-4	0	1
COc1ccc(S(=O)(=O)N2CCN(CC(O)CN3CCOCC3)CC2)cc1 (configuration not stated)	-4	-10	20	-3	0
C=CCn1c(SCC(=O)/C(C#N)=C(\C)N)nc2sc(CC)cc2c1=O	3	6	-8	-3	-1
O=C(NCc1nc2ccccc2[nH]1)c1c(F)cccc1F	.	.	-7	.	-1
CCN(CC)C(=O)Cn1c(=O)n(CC(=O)N2CCCCC2)c(=O)c2sccc21	-2	33*	-1	6	0
O=C(CCC(=O)N1CCOc2ccc(Cl)cc21)NCc1ccccc1	0	37*	-23	-11	0
N/C(=N\OC(=O)c1cccc([N+](=O)[O-])c1)c1ccccn1	?	8	-1	22	0
CC(=O)N/C(=C/c1ccccc1)C(=O)NC(Cc1ccccc1)C(=O)O (configuration not stated)	-3	2	-3	-9	-1
Cc1cccc(C)c1OCC(=O)NNC(=O)CCNC(=O)c1ccco1	-4	-2	-2	-14	0
CCc1ccccc1OCCCCN1CCCCC1	2	89*	-27	-16	0
O=C(CCC(=O)N1CCOc2ccc(Cl)cc21)NCCCN1CCOCC1	-2	-12	-6	-8	-1
Cc1cc(C)nc(SCc2ccc(C(=O)N/N=C/c3cccc(O)c3O)cc2)n1	11	-45	22	59*	2
Cc1nc(N2CCN(Cc3nc4ccccc4[nH]3)CC2)c2oc3ccccc3c2n1	-1	14	2	-25	1
O=C(CN(c1ccccc1)S(=O)(=O)c1ccc(Cl)cc1)Nc1cccnc1	-3	34*	-33	-11	1
